Results taken from PubChem BioAssay (Tox21).
Results filed as inconclusive are left out. A call without a number means that no potency is given here. Activity calls are given as the source filed them. The call rests on the fitted dose curve; in most records, active means well fitted activation curve with a large enough effect in the repeat runs; inconclusive means weak or mixed curves; inactive means flat fitted curve, though single readings scatter.

Experiment: Caspase-3/7 induction in HepG2 cells by small molecules, qHTS assay (AID 1346978); further: nearly all actives have a fitted effect of over 15% in size
Settings: HepG2 caspase-3/7 activation, Caspase-Glo luminescence, 17 h; series mostly up to 92.4 µM; caspase activation: at the top concentration
Text: National Center for Advancing Translational Sciences [NCATS] NIH Chemical Genomics Center [NCGC] U.S. Environmental Protection Agency [EPA] National Institutes of Environmental Health Sciences [NIEHS] National Toxicology Program [NTP] Assay overview: Apoptosis is a process of programmed cell death and plays a central role in the development of multicellular organisms. It is a highly regulated process and induces cell death by activating caspases, which are the members of cysteine aspartic acid-specific protease (caspase) family. Caspases involved in apoptosis are classified by their mechanism of action as initiator caspases (caspase-2, -8, -9 and -10) and executioner caspases (caspase-3, -6, and -7). Inhibition of apoptosis results in number of cancers, autoimmune diseases, inflammatory diseases and viral infection. To identify small molecule compounds that induce apoptosis, a homogeneous, luminescent Caspase-Glo 3/7 assay was used. Wild type HepG2 cells were used to screen Tox21 libraries for identifying caspase-3/7 activity inducers.
Assay Protocol Summary: HepG2 cells were dispensed at 2,000 per well in 5uL of culture medium into white solid bottom 1536-well plates (Corning Life Sciences, Corning, NY) using a Multidrop Combi (Thermo Scientific, Waltham, MA) dispenser. The assay plates were incubated at 37 C and 5% CO2 for 5hr, and then 23nL of compounds dissolved in DMSO and positive control were transferred using a Pintool station (Wako, San Diego, CA). The assay plates were incubated at 37C and 5% CO2 for 17hr. For caspase-3/7 activity read, 4uL of Caspase-Glo 3/7 reagent (Promega Corporation, Madison, WI) was added to each well of the assay plates using Flying Reagent Dispenser (FRD, Aurora Discovery, San Diego, CA) and incubated the assay plates at room temperature for 30min. The luminescence signal was quantified using a ViewLux plate reader (Perkin Elmer, Shelton, CT).

Row | SMILES | Potency | caspase activation
1 | O=C1N=C(O)CN1/N=C/c1ccc(-c2ccc([N+](=O)[O-])cc2)o1 | inactive | –
2 | CC1(C)CC(N=C=O)CC(C)(CN=C=O)C1 (stereo not given) | inactive | –
3 | Cc1cc(=O)[nH]c(C(C)C)n1 | inactive | –
4 | O=C(Oc1ccccc1)c1ccc(O)cc1 | inactive | –
5 | C[C@@H](O)[C@H]1C(=O)N2C(C(=O)O)=C(S[C@@H]3CN[C@H](C(=O)N(C)C)C3)[C@H](C)[C@H]12 | inactive | –
6 | O=C(O)c1ccc([N+](=O)[O-])cc1 | inactive | –
7 | Cc1cc(O)c2c(c1)C(=O)c1cc(O)cc(O)c1C2=O | inactive | –
8 | CCc1ccccc1O | inactive | –
9 | CCCCC(CC)COC(=O)/C=C\C(=O)OCC(CC)CCCC (stereo not given) | inactive | –
10 | Clc1ccc(Cl)c(Cl)c1Cl | – | 0.0226% (inactive)
11 | O=C1O[C@H](CO)[C@@H](O)[C@H](O)[C@H]1O | inactive | –
12 | c1ccc2ccccc2c1 | inactive | –
13 | C=C1CC[C@H](O)CC1=C/C=C1\CCC[C@]2(C)[C@@H]([C@H](C)/C=C/[C@H](C)C(C)C)CC[C@@H]12 | inactive | –
14 | CNC[C@H](O)[C@@H](O)[C@H](O)[C@H](O)CO | inactive | –
15 | Nc1cc(-c2ccncc2)c[nH]c1=O | inactive | –
16 | CCCCCCCCCCC=CC1CC(=O)OC1=O (stereo not given) | inactive | –
17 | O=C(c1cc(O)c(O)c(O)c1)c1ccc(O)c(O)c1O | inactive | –
18 | CS(=O)(=O)Nc1ccc([N+](=O)[O-])cc1Oc1ccccc1 | inactive | –
19 | Oc1ccc(OCc2ccccc2)cc1 | inactive | –
20 | O=[N+]([O-])C(CO)(CO)CO | inactive | –

Row | SMILES | Potency | caspase activation
21 | CCCCC(CC)C(=O)OCCOCCOCCOC(=O)C(CC)CCCC (stereo not given) | inactive | –
22 | COCC(=O)O | inactive | –
23 | CCCCOCCOCCOC(=O)CCCCC(=O)OCCOCCOCCCC | inactive | –
24 | CC1Cc2ccccc2N1NC(=O)c1ccc(Cl)c(S(N)(=O)=O)c1 (stereo not given) | inactive | –
25 | C=C(C)C(=O)OCCCCCC | inactive | –
26 | CCCCCC/C=C/CCCCCCCC(=O)O | inactive | –
27 | OCC1CCCO1 (stereo not given) | inactive | –
28 | O=[N+]([O-])c1cc(N(CCO)CCO)ccc1NCCO | inactive | –
29 | Cc1ccc(C)c(C)c1 | inactive | –
30 | CC(C)(CO)COC(=O)C(C)(C)CO | inactive | –
31 | Nc1c(S(=O)(=O)O)cc(Br)c2c1C(=O)c1ccccc1C2=O | inactive | –
32 | CC(=O)CCc1ccccc1 | inactive | –
33 | Cc1ccc(N)c(S(=O)(=O)O)c1 | inactive | –
34 | CC1=C(CC(=O)O)c2cc(F)ccc2/C1=C\c1ccc(S(C)=O)cc1 (stereo not given) | inactive | –
35 | O=[N+]([O-])c1cccc(Cl)c1 | inactive | –
36 | C=C(C)C(=O)OCCCCCCCCCCCC | inactive | –
37 | CC#C[C@]1(O)CC[C@H]2[C@@H]3CCC4=CC(=O)CCC4=C3[C@@H](c3ccc(N(C)C)cc3)C[C@@]21C | inactive | –
38 | CCOC(=O)/C=C\C(=O)OCC | inactive | –
39 | NC(=O)NNc1ccccc1 | inactive | –
40 | C/C=C(C)/C=C/C=C(C)C | inactive | –
